In the supplement of paper PMC10849652:
About 7,900 targets were measured; listed, in parts, are those with a hit and a random draw of the rest. About 0.6% of all pairs of compound and target were hits.

Compound: CCCS(=O)(=O)Nc1ccc(F)c(C(=O)c2c[nH]c3ncc(Cl)cc23)c1F
Assay: log2 fold change, soluble protein after heating vs DMSO (PISA); higher = thermal stabilisation; K562 cells, 10 uM, 30 min; active = over 0.2 and 3.5 SD of the protein, either way, in both replicates (recomputed)
Procedure, shortened: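 Soluble protein was defined as the supernatant after 21,000xg for 90 min. It came from K562 cells at 2×10^6 cells/mL given 10 μM compound for 30 min, heated in aliquots for 3 min across 48°C-58°C, pooled, and extracted in PBS with 0.5% NP-40 at 4°C, and was quantified by TMTpro 16plex LC-MS/MS with equalised channel sums. Thermal stability against control samples, from duplicates, is reported as log2 fold change.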

UniProt Q7Z7N9, sequence (Q7Z7N9 whole entry, looked up): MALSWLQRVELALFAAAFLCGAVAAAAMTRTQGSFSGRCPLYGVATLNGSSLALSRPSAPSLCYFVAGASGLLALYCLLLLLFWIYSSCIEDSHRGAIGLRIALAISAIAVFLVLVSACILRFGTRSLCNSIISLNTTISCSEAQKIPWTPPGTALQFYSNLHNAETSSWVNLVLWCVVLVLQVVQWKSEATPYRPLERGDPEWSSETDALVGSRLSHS
UniProt Q9NQ34, sequence (Q9NQ34 whole entry, looked up): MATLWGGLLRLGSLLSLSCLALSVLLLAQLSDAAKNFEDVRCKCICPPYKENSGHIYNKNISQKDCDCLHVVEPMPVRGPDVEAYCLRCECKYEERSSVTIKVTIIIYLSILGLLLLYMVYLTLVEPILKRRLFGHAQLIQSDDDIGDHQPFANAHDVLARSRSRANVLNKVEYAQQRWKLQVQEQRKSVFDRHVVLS
UniProt P21796, sequence (P21796 whole entry, looked up): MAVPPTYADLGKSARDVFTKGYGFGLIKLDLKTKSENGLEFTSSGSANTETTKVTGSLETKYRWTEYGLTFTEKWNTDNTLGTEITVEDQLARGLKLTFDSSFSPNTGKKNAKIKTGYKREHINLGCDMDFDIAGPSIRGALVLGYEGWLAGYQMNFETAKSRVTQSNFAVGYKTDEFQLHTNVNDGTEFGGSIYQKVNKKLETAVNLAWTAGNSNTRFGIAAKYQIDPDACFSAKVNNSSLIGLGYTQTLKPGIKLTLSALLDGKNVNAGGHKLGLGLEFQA
UniProt Q9H4I3, sequence (Q9H4I3 whole entry, looked up): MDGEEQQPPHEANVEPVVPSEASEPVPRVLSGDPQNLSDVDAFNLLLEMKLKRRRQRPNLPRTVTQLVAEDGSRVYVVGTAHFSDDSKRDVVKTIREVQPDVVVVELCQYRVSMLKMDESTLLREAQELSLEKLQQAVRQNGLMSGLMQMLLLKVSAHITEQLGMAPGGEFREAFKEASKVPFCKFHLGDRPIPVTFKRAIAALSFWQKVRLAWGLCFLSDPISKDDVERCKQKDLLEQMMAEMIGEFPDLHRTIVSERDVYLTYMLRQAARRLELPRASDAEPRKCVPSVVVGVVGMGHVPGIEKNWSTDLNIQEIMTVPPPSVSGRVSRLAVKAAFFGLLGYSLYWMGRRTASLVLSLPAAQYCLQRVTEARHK
UniProt P68366, sequence (P68366 whole entry, looked up): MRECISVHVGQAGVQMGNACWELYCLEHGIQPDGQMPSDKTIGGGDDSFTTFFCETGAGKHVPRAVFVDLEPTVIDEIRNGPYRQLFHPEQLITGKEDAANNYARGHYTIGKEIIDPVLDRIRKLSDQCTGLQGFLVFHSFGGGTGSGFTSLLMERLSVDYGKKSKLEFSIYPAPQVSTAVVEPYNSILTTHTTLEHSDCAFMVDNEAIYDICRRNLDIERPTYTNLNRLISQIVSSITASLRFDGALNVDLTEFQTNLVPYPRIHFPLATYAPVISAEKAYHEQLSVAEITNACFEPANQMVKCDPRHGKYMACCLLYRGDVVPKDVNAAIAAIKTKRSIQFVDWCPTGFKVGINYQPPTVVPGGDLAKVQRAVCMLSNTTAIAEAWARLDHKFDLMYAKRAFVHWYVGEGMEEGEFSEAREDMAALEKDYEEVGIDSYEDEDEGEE
UniProt Q9H4A3, sequence (Q9H4A3 whole entry, looked up): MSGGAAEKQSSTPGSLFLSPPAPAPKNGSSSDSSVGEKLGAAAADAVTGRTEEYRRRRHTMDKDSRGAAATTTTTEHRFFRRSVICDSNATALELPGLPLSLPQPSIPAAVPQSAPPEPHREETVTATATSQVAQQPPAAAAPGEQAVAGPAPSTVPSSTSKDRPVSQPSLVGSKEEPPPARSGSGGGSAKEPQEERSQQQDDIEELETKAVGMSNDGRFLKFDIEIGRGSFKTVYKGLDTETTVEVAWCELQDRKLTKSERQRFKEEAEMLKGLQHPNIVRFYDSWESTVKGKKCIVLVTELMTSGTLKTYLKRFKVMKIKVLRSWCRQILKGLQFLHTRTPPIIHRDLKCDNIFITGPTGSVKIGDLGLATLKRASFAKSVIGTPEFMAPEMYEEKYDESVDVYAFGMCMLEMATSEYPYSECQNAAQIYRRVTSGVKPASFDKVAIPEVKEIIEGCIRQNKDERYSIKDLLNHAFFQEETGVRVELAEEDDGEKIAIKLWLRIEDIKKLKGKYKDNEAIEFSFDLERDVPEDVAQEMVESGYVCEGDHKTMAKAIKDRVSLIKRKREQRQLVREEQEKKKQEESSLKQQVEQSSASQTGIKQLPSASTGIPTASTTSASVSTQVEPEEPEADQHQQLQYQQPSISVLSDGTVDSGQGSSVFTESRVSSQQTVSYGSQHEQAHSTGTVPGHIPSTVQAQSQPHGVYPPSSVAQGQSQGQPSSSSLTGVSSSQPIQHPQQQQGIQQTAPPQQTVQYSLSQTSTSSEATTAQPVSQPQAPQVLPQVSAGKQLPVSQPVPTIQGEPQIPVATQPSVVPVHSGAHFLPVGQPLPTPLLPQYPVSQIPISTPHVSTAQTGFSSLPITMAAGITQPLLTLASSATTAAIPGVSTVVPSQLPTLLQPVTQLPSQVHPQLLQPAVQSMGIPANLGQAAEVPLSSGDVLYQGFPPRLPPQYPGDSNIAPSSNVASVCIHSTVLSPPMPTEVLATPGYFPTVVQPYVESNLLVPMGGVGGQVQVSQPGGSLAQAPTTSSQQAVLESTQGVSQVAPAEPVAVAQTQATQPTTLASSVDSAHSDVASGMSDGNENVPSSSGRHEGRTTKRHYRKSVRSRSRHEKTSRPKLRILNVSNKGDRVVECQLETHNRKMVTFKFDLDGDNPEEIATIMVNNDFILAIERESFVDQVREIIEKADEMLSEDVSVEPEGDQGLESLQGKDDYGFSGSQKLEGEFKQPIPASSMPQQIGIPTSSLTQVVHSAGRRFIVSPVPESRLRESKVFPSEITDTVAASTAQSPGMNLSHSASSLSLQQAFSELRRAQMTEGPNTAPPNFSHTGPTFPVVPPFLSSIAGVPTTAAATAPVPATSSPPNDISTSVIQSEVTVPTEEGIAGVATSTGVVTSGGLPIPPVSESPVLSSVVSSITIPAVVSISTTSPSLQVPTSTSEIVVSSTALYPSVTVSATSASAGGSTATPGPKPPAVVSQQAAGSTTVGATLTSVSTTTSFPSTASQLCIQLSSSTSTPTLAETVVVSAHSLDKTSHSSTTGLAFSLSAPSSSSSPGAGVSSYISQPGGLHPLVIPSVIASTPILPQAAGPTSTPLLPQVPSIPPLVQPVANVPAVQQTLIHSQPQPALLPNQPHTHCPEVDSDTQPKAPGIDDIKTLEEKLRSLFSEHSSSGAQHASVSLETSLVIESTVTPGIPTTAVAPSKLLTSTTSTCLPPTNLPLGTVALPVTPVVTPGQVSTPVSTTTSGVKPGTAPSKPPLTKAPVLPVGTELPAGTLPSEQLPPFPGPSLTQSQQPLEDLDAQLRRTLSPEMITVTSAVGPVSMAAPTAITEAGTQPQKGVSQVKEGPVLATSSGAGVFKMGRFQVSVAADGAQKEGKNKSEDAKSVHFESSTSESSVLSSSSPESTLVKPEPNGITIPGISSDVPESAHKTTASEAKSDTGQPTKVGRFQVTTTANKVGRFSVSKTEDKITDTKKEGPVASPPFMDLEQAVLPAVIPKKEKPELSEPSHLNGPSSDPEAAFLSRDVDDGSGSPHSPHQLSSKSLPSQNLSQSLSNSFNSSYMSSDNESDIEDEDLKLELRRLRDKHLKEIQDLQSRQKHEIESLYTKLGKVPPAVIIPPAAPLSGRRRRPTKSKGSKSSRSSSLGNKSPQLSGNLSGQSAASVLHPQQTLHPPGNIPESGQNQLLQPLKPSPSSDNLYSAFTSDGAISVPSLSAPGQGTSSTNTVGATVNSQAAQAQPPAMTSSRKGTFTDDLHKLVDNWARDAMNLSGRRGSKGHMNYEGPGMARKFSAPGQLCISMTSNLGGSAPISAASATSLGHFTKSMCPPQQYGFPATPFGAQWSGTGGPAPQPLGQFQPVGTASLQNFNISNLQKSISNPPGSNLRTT
UniProt P30291, sequence (P30291 whole entry, looked up): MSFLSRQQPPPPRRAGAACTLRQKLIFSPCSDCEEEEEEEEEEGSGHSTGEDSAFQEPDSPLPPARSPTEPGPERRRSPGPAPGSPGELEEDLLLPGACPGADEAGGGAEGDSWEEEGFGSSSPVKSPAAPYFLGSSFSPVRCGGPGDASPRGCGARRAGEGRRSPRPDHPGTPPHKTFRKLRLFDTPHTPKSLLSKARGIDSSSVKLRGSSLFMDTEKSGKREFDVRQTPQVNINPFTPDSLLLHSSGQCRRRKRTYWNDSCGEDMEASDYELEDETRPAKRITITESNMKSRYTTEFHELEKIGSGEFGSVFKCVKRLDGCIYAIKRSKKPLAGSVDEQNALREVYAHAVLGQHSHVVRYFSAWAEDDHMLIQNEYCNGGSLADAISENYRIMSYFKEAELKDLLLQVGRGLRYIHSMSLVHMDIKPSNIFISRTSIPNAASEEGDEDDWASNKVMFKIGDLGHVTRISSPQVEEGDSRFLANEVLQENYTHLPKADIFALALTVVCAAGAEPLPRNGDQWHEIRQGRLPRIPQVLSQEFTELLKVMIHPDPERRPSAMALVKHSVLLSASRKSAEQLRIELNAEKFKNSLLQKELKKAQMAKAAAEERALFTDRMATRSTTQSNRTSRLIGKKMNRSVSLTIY
UniProt Q9BUB7, sequence (Q9BUB7 whole entry, looked up): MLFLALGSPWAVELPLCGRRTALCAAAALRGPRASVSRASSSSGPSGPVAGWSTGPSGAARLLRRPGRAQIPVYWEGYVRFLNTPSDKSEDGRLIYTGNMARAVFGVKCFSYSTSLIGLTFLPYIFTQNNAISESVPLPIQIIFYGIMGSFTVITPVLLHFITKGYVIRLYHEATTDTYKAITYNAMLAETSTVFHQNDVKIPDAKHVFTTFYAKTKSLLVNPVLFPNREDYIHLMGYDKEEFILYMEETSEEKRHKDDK
UniProt Q9NX01, sequence (Q9NX01 whole entry, looked up): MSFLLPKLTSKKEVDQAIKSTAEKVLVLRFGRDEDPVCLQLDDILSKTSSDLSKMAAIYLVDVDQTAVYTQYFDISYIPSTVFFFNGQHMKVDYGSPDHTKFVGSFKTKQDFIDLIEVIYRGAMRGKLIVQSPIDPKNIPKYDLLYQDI

log2 fold change, inactive:
VPS11 (UniProt Q9H270) 0.073
TXNL4B (UniProt Q9NX01) 0.024
USP3 (UniProt Q9Y6I4) 0.192
TRIM4 (UniProt Q9C037) -0.041
TMEM128 (UniProt Q5BJH2) 0.052
VPS53 isoform 4 (UniProt Q5VIR6) 0.003
VPS37A (UniProt Q8NEZ2) 0.054
TUBA4A (UniProt P68366) 0.068
VDAC1 (UniProt P21796) 0.018
UBA52 (UniProt P62987) -0.165
VPS28 (UniProt Q9UK41) -0.008
UNC119B (UniProt A6NIH7) -0.047
TRMT61A (UniProt Q96FX7) -0.009
WNK1 isoform 7 (UniProt Q9H4A3) 0.004
TSPAN13 (UniProt O95857) -0.08
TTI2 (UniProt Q6NXR4) 0.06
TTC33 (UniProt Q6PID6) -0.002
UTP3 (UniProt Q9NQZ2) 0.022
ULBP1 (UniProt Q9BZM6) 0.053
UBE3B (UniProt Q7Z3V4) -0.099
VPS13B (UniProt Q7Z7G8) -0.011
TMEM70 (UniProt Q9BUB7) 0.029
UBE4B isoform 4 (UniProt O95155) 0.045
VPS72 isoform 2 (UniProt Q15906) -0.028
UBIAD1 (UniProt Q9Y5Z9) 0.093
TRIM44 (UniProt Q96DX7) 0.042
UGDH (UniProt O60701) 0.102
TRABD (UniProt Q9H4I3) -0.06
UBXN8 (UniProt O00124) -0.024
WEE1 (UniProt P30291) 0
UCHL5 isoform 3 (UniProt Q9Y5K5) 0.243
UFM1 (UniProt P61960) 0.041
TSC2 (UniProt P49815) 0.098
TMEM9B (UniProt Q9NQ34) 0.064
VKORC1 (UniProt Q9BQB6) 0.117
TMEM179B (UniProt Q7Z7N9) 0.053
